Assays:
Test in all cases: DAPPL (digital affinity profiling via proximity ligation, sequencing); 10 mM Tris-HCl pH 7.5, 50 mM NaCl, 1 mM DTT, 4% glycerol, room temperature, 30 min; GST-TFs on glutathione beads, 16-mer random dsDNA library, 0.1% formaldehyde crosslink after washing; high values mean tight binding
[1] = molecular target: T1, FEV (Homo sapiens, UniProt Q99581 1-238); settings: protein: recombinant; tags: N-terminal GST; dsDNA, one strand shown
T1 sequence: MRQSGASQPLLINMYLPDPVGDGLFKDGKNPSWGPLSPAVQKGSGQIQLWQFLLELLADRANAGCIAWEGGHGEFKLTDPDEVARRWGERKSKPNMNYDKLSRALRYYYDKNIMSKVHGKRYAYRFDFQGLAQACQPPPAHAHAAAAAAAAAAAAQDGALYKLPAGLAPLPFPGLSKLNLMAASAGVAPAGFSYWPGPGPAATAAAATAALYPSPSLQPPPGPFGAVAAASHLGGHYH
Summary of the method: (§1)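 Yeast served to express human transcription factors as GST fusions, which were then captured on glutathione beads and labelled with DNA barcodes. Pooled with a tag-only sample, they were incubated with 200 nmole of a 16-mer random double-stranded DNA library for 30 min at room temperature in Tris/NaCl/DTT/glycerol buffer, washed, crosslinked with 0.1% formaldehyde, ligated by proximity, amplified by PCR and sequenced. Dividing each hexamer's read frequency for a factor by its frequency for the tag-only sample gives the binding signal.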

[2] = molecular target: ETV5 (Homo sapiens, UniProt P41161 1-510); settings: protein: recombinant; tags: N-terminal GST; dsDNA, one strand shown
Chain of ETV5 (P41161 whole entry): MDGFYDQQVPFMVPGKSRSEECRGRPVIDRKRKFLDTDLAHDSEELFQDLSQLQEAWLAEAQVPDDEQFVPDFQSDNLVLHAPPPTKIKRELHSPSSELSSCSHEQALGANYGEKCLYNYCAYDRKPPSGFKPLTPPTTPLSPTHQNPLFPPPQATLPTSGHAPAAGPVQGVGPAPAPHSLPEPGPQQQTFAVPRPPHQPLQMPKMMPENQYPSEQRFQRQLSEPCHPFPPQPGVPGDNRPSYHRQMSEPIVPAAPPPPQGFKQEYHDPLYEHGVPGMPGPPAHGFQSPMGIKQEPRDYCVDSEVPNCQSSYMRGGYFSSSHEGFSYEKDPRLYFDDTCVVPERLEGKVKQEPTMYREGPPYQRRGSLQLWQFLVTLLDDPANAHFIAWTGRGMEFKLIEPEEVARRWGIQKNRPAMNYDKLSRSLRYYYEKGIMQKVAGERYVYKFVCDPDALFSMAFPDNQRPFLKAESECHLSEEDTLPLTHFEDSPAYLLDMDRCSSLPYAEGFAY
Summary of the method: as §1

[3] = molecular target: HSF1 (Homo sapiens, UniProt Q00613 1-529); settings: protein: recombinant; tags: N-terminal GST; chain copies: 3; dsDNA, one strand shown
Chain of HSF1 (Q00613 whole entry): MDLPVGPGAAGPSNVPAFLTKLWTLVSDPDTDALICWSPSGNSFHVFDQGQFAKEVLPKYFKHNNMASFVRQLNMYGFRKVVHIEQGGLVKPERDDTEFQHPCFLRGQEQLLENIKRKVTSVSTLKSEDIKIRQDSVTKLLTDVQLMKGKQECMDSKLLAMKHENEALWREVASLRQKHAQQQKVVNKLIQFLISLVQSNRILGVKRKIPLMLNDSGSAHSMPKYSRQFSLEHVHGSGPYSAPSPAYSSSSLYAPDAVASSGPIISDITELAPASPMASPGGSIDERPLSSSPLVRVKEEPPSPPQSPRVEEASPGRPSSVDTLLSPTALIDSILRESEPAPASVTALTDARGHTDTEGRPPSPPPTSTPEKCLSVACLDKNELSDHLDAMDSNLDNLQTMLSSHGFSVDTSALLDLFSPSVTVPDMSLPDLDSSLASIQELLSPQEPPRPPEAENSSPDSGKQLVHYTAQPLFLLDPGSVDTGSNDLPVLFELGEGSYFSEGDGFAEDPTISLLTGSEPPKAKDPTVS
Summary of the method: as §1

[4] = molecular target: T2, SPIC (Homo sapiens, UniProt Q8N5J4 1-248); settings: protein: recombinant; tags: N-terminal GST; dsDNA, one strand shown
T2 sequence: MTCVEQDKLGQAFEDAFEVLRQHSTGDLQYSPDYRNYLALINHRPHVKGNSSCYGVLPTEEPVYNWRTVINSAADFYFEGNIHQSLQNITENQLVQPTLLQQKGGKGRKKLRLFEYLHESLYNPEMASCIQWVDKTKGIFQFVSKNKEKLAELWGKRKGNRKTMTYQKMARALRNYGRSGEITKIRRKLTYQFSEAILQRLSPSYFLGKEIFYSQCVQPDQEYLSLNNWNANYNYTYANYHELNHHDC
Summary of the method: as §1

[5] = molecular target: ELF4 (Homo sapiens, UniProt Q99607 1-663); settings: protein: recombinant; tags: N-terminal GST; dsDNA, one strand shown
Chain of ELF4 (Q99607 whole entry): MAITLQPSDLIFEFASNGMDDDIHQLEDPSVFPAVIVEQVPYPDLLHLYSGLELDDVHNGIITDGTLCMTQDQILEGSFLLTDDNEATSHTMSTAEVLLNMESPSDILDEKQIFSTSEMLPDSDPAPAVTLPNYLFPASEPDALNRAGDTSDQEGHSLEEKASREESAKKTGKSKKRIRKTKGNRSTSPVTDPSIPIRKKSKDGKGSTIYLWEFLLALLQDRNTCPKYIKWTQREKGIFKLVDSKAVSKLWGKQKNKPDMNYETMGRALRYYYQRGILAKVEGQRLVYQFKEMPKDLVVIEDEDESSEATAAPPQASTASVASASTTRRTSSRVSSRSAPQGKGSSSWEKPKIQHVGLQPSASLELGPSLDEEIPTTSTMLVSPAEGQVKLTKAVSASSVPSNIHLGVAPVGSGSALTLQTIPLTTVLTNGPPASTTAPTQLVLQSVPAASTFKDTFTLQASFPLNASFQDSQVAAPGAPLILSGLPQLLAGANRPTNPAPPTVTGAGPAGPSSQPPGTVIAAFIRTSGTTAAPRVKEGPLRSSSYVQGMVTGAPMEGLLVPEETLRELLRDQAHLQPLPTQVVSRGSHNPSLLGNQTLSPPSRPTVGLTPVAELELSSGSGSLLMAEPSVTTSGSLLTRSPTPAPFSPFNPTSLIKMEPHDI
Summary of the method: as §1

[6] = molecular target: T3, ELK4 (Homo sapiens, UniProt P28324-2 1-405); settings: protein: recombinant; tags: N-terminal GST; dsDNA, one strand shown
T3 sequence: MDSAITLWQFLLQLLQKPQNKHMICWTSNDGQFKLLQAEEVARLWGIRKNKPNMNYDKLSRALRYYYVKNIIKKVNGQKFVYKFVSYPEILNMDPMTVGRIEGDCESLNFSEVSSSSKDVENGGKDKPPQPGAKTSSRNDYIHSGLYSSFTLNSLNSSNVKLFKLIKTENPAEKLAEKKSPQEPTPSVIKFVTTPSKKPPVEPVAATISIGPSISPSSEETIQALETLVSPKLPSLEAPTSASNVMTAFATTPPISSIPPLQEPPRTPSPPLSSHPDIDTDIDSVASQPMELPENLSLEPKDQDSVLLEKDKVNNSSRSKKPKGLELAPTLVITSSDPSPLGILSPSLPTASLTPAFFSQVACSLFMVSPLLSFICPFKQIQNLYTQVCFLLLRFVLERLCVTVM
Summary of the method: as §1

[7] = molecular target: T4, ETV2 (Homo sapiens, UniProt O00321 1-342); settings: protein: recombinant; tags: N-terminal GST; dsDNA, one strand shown
T4 sequence: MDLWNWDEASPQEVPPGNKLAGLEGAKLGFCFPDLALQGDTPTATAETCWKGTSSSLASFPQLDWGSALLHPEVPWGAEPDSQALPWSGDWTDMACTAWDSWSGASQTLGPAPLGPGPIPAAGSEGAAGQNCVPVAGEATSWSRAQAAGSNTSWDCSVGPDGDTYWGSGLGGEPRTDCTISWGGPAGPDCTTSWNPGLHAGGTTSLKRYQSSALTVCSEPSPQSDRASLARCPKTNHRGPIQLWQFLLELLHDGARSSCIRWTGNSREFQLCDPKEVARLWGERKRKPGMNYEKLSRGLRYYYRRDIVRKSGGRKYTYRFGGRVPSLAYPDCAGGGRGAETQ
Summary of the method: as §1

[8] = molecular target: T5, ELF3 (Homo sapiens, UniProt P78545 1-371); settings: protein: recombinant; tags: N-terminal GST; dsDNA, one strand shown
T5 sequence: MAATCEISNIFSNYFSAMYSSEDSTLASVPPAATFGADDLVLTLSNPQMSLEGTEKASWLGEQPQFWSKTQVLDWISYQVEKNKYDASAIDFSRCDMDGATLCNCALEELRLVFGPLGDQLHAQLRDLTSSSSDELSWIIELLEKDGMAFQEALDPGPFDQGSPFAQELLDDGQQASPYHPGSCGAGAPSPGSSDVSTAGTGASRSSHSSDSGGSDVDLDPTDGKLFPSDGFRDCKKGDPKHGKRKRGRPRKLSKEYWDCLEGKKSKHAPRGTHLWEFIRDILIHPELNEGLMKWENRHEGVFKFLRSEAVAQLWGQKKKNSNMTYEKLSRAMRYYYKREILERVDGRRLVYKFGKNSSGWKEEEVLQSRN
Summary of the method: as §1

[9] = molecular target: CRX (Homo sapiens, UniProt O43186 1-299); settings: protein: recombinant; tags: N-terminal GST; dsDNA, one strand shown
Chain of CRX (O43186 whole entry): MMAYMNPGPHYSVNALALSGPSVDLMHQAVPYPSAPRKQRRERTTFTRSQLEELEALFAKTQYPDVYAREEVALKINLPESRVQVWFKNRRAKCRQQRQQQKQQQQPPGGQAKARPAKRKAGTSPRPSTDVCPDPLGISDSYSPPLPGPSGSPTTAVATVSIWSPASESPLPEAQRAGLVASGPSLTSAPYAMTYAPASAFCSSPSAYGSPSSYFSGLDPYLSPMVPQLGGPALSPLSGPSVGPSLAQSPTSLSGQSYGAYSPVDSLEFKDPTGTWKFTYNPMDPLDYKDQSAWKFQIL
Summary of the method: as §1

[10] = molecular target: ETV1 (Homo sapiens, UniProt P50549 1-477); settings: protein: recombinant; tags: N-terminal GST; dsDNA, one strand shown
Chain of ETV1 (P50549 whole entry): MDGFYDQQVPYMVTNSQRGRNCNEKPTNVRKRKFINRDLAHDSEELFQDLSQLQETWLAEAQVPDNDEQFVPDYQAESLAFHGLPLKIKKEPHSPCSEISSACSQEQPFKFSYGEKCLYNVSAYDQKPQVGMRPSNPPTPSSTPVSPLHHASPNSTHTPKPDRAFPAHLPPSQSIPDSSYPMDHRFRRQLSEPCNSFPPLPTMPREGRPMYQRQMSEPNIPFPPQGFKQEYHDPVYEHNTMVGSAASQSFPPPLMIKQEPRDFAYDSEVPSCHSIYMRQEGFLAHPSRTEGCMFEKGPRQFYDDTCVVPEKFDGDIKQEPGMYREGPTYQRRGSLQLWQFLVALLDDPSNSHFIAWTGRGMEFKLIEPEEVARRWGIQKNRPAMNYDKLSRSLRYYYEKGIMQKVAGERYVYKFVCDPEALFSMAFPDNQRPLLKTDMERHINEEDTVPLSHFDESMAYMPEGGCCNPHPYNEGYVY
Summary of the method: as §1

Sequence	binding signal [1]	binding signal [2]	binding signal [3]	binding signal [4]	binding signal [5]	binding signal [6]	binding signal [7]	binding signal [8]	binding signal [9]	binding signal [10]
ACCTAT	1.15 fold enrichment (6-mer frequency, TF over GST control)	1.14 fold enrichment (6-mer frequency, TF over GST control)	1.05 fold enrichment (6-mer frequency, TF over GST control)	1.11 fold enrichment (6-mer frequency, TF over GST control)	1.24 fold enrichment (6-mer frequency, TF over GST control)	1.13 fold enrichment (6-mer frequency, TF over GST control)	1.28 fold enrichment (6-mer frequency, TF over GST control)	1.24 fold enrichment (6-mer frequency, TF over GST control)	1.09 fold enrichment (6-mer frequency, TF over GST control)	1.21 fold enrichment (6-mer frequency, TF over GST control)
AATCCG	2.44 fold enrichment (6-mer frequency, TF over GST control)	1.65 fold enrichment (6-mer frequency, TF over GST control)	2.09 fold enrichment (6-mer frequency, TF over GST control)	1.48 fold enrichment (6-mer frequency, TF over GST control)	1.46 fold enrichment (6-mer frequency, TF over GST control)	1.33 fold enrichment (6-mer frequency, TF over GST control)	1.47 fold enrichment (6-mer frequency, TF over GST control)	1.32 fold enrichment (6-mer frequency, TF over GST control)	3.2 fold enrichment (6-mer frequency, TF over GST control)	1.43 fold enrichment (6-mer frequency, TF over GST control)
AGAAGC	1.14 fold enrichment (6-mer frequency, TF over GST control)	1.12 fold enrichment (6-mer frequency, TF over GST control)	1.96 fold enrichment (6-mer frequency, TF over GST control)	1.28 fold enrichment (6-mer frequency, TF over GST control)	1.13 fold enrichment (6-mer frequency, TF over GST control)	1.07 fold enrichment (6-mer frequency, TF over GST control)	1.22 fold enrichment (6-mer frequency, TF over GST control)	1.09 fold enrichment (6-mer frequency, TF over GST control)	1.32 fold enrichment (6-mer frequency, TF over GST control)	1.11 fold enrichment (6-mer frequency, TF over GST control)
CCTCCG	1.45 fold enrichment (6-mer frequency, TF over GST control)	1.34 fold enrichment (6-mer frequency, TF over GST control)	1.01 fold enrichment (6-mer frequency, TF over GST control)	1.62 fold enrichment (6-mer frequency, TF over GST control)	1.38 fold enrichment (6-mer frequency, TF over GST control)	1.36 fold enrichment (6-mer frequency, TF over GST control)	1.33 fold enrichment (6-mer frequency, TF over GST control)	1.32 fold enrichment (6-mer frequency, TF over GST control)	1.07 fold enrichment (6-mer frequency, TF over GST control)	1.4 fold enrichment (6-mer frequency, TF over GST control)
AAGAAC	1.19 fold enrichment (6-mer frequency, TF over GST control)	1.16 fold enrichment (6-mer frequency, TF over GST control)	1.63 fold enrichment (6-mer frequency, TF over GST control)	1.24 fold enrichment (6-mer frequency, TF over GST control)	1.2 fold enrichment (6-mer frequency, TF over GST control)	1.18 fold enrichment (6-mer frequency, TF over GST control)	1.13 fold enrichment (6-mer frequency, TF over GST control)	1.16 fold enrichment (6-mer frequency, TF over GST control)	1.28 fold enrichment (6-mer frequency, TF over GST control)	1.22 fold enrichment (6-mer frequency, TF over GST control)
ACTCAT	1.32 fold enrichment (6-mer frequency, TF over GST control)	1.32 fold enrichment (6-mer frequency, TF over GST control)	1.13 fold enrichment (6-mer frequency, TF over GST control)	1.26 fold enrichment (6-mer frequency, TF over GST control)	1.35 fold enrichment (6-mer frequency, TF over GST control)	1.32 fold enrichment (6-mer frequency, TF over GST control)	1.42 fold enrichment (6-mer frequency, TF over GST control)	1.13 fold enrichment (6-mer frequency, TF over GST control)	1.19 fold enrichment (6-mer frequency, TF over GST control)	1.35 fold enrichment (6-mer frequency, TF over GST control)
CTCACT	1.63 fold enrichment (6-mer frequency, TF over GST control)	1.4 fold enrichment (6-mer frequency, TF over GST control)	1.36 fold enrichment (6-mer frequency, TF over GST control)	1.57 fold enrichment (6-mer frequency, TF over GST control)	1.53 fold enrichment (6-mer frequency, TF over GST control)	1.38 fold enrichment (6-mer frequency, TF over GST control)	1.51 fold enrichment (6-mer frequency, TF over GST control)	1.63 fold enrichment (6-mer frequency, TF over GST control)	1.27 fold enrichment (6-mer frequency, TF over GST control)	1.49 fold enrichment (6-mer frequency, TF over GST control)
